# Assay results taken from the supplement of paper PMC8728848.
# The entries come from a sample that favours the strongest signals as a whole.
# What was measured:
# Assay in all cases: glycan array binding signal (z-score within array); higher = stronger binding
# Conditions in all cases: glycan notation: IUPAC condensed, linker removed
# [1] = target: Fuc(a1-2)Gal(b1-4)GlcNAc(b1-2)Man(a1-3)[Fuc(a1-2)Gal(b1-4)GlcNAc(b1-2)Man(a1-6)]Man(b1-4)GlcNAc(b1-4)GlcNAc
# Procedure, shortened: (§1)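 Glycan array binding is given as a within-array Z-score, which can be read as non-binding when negative. The arrays, 3228 of them, came from the Consortium for Functional Glycomics database and were retained only where the protein sequence was available. Z-scores were averaged across arrays of the same protein sequence at different concentrations or buffers and across linkers.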
# [2] = target: Fuc(a1-2)Gal(b1-4)[Fuc(a1-3)]GlcNAc(b1-2)Man(a1-3)[Fuc(a1-2)Gal(b1-4)[Fuc(a1-3)]GlcNAc(b1-2)Man(a1-6)]Man(b1-4)GlcNAc(b1-4)[Fuc(a1-6)]GlcNAc
# Procedure, shortened: as §1
# [3] = target: Fuc(a1-2)Gal(b1-4)[Fuc(a1-3)]GlcNAc(b1-3)GalNAc
# Procedure, shortened: as §1
# [4] = target: Fuc(a1-2)Gal3S(b1-4)GlcNAc
# Procedure, shortened: as §1
# Fuc(a1-2)Gal6S(b1-4)Glc = target: Fuc(a1-2)Gal6S(b1-4)Glc
# Procedure, shortened: as §1
# [5] = target: Fuc(a1-2)[GalNAc(a1-3)]Gal(b1-4)GlcNAc(b1-2)Man(a1-3)[Fuc(a1-2)[GalNAc(a1-3)]Gal(b1-4)GlcNAc(b1-2)Man(a1-6)]Man(b1-4)GlcNAc(b1-4)[Fuc(a1-6)]GlcNAc
# Procedure, shortened: as §1
# [6] = target: Fuc(a1-3)[Gal(b1-4)]GlcNAc(b1-2)Man(a1-3)[Fuc(a1-3)[Gal(b1-4)]GlcNAc(b1-2)Man(a1-6)]Man(b1-4)GlcNAc(b1-4)[Fuc(a1-6)]GlcNAc
# Procedure, shortened: as §1
# Gal(a1-3)Gal(b1-4)GlcNAc = target: Gal(a1-3)Gal(b1-4)GlcNAc
# Procedure, shortened: as §1
# [7] = target: Gal(a1-3)Gal(b1-4)GlcNAc(b1-2)Man(a1-3)[Gal(a1-3)Gal(b1-4)GlcNAc(b1-2)Man(a1-6)]Man(b1-4)GlcNAc(b1-4)GlcNAc
# Procedure, shortened: as §1
# [8] = target: Gal(a1-4)Gal(b1-3)GlcNAc(b1-2)Man(a1-3)[Gal(a1-4)Gal(b1-3)GlcNAc(b1-2)Man(a1-6)]Man(b1-4)GlcNAc(b1-4)GlcNAc
# Procedure, shortened: as §1
# [9] = target: Gal(a1-4)Gal(b1-4)GlcNAc(b1-2)Man(a1-3)[Gal(a1-4)Gal(b1-4)GlcNAc(b1-2)Man(a1-6)]Man(b1-4)GlcNAc(b1-4)GlcNAc
# Procedure, shortened: as §1
# Gal(b1-3)Gal(b1-4)GlcNAc = target: Gal(b1-3)Gal(b1-4)GlcNAc
# Procedure, shortened: as §1
# [10] = target: Gal(b1-3)GalNAc(b1-3)Gal(a1-4)Gal(b1-4)Glc
# Procedure, shortened: as §1
# Gal(b1-3)GlcNAc(b1-2)Man = target: Gal(b1-3)GlcNAc(b1-2)Man
# Procedure, shortened: as §1
# [11] = target: Gal(b1-3)GlcNAc(b1-2)Man(a1-3)[Gal(b1-3)GlcNAc(b1-2)Man(a1-6)]Man(b1-4)GlcNAc(b1-4)GlcNAc
# Procedure, shortened: as §1
# [12] = target: Gal(b1-3)[Fuc(a1-4)]GlcNAc(b1-2)Man(a1-3)[Gal(b1-3)[Fuc(a1-4)]GlcNAc(b1-2)Man(a1-6)]Man(b1-4)GlcNAc(b1-4)[Fuc(a1-6)]GlcNAc
# Procedure, shortened: as §1
# [13] = target: Gal(b1-4)GalNAc(a1-3)[Fuc(a1-2)]Gal(b1-4)GlcNAc
# Procedure, shortened: as §1
# [14] = target: Gal(b1-4)GlcNAc(b1-2)Man(a1-3)Man(b1-4)GlcNAc(b1-4)GlcNAc
# Procedure, shortened: as §1
# [15] = target: Gal(b1-4)GlcNAc(b1-2)Man(a1-3)[Gal(b1-4)GlcNAc(b1-2)Man(a1-6)]Man(b1-4)GlcNAc(b1-4)[Fuc(a1-6)]GlcNAc
# Procedure, shortened: as §1
# [16] = target: Gal(b1-4)GlcNAc(b1-2)Man(a1-6)[GlcNAc(b1-2)Man(a1-3)]Man(b1-4)GlcNAc(b1-4)GlcNAc
# Procedure, shortened: as §1
# [17] = target: Gal(b1-4)GlcNAc(b1-2)[Gal(b1-4)GlcNAc(b1-6)]Man(a1-6)[Gal(b1-4)GlcNAc(b1-2)Man(a1-3)]Man(b1-4)GlcNAc(b1-4)GlcNAc
# Procedure, shortened: as §1
# [18] = target: Gal(b1-4)GlcNAc(b1-3)Gal(b1-4)GlcNAc(b1-2)Man(a1-3)[Gal(b1-4)GlcNAc(b1-3)Gal(b1-4)GlcNAc(b1-2)Man(a1-6)]Man(b1-4)GlcNAc(b1-4)[Fuc(a1-6)]GlcNAc
# Procedure, shortened: as §1
# [19] = target: Gal(b1-4)GlcNAc(b1-3)Gal(b1-4)GlcNAc(b1-2)[Gal(b1-4)GlcNAc(b1-3)Gal(b1-4)GlcNAc(b1-6)]Man(a1-6)[Gal(b1-4)GlcNAc(b1-3)Gal(b1-4)GlcNAc(b1-2)Man(a1-3)]Man(b1-4)GlcNAc(b1-4)GlcNAc
# Procedure, shortened: as §1
# [20] = target: Gal(b1-4)GlcNAc(b1-3)Gal(b1-4)GlcNAc(b1-3)Gal(b1-4)GlcNAc(b1-3)Gal(b1-4)GlcNAc(b1-2)Man(a1-3)[Gal(b1-4)GlcNAc(b1-3)Gal(b1-4)GlcNAc(b1-3)Gal(b1-4)GlcNAc(b1-3)Gal(b1-4)GlcNAc(b1-2)Man(a1-6)]Man(b1-4)GlcNAc(b1-4)[Fuc(a1-6)]GlcNAc
# Procedure, shortened: as §1
binder,measurement,setting,value
PX9961T-pdi-555-33-555 (Parabacteroides distasonis) (protein) FDEETAFQSPTLVYVNTVASLYNNMFKIMGNDRHVYDLNTFSSDEAMLPCRIGDWEDGGLWQNIFLHRWGTMNDLTKNSWDFLYEQIGKCNQSVDKLQAFAEEQPDVEYFKVYLEEVRAVRAFFYYELLDLFARVPLVTSSTTPMSEVKQSERSVVFNFVRSELEEALPYLSDNRSNQKGEYYGRITKPVAYMILAKLALNAEVYADDNWTDGNRPAGKNIKFTVDGKEMNAWEATIAYVDKLEALGYKLQGNFSENFAVANETSVENIFTVPMDPVAYPDAKDYNLVRTRHYDHATAYGQSGWNGSCATVKAMNVFKFGTADEDPRCKLTYFTGEVTGPDGKTIYTEWDGQKVPLKYEPNAPKVYMDASDGLLVKTAGARMAKYEFDQNAQDGGNLHGNDCVIFRFADALLMKAEAKIRLGQNGDDEVNQVRNRVGAKPLQNVTLDTLLDERMLELAWEGVRRQDLIRFGKFTEATVDRYVGVKHFASSLDYQEDKTGYTTVFSIYADILSLNPNLTQNPGY,glycan array binding signal (z-score),[1],1.91
same,glycan array binding signal (z-score),[2],0.323
same,glycan array binding signal (z-score),[3],-0.359
same,glycan array binding signal (z-score),[4],-0.354
same,glycan array binding signal (z-score),Fuc(a1-2)Gal6S(b1-4)Glc,-0.589
same,glycan array binding signal (z-score),[5],2.12
same,glycan array binding signal (z-score),[6],-0.637
same,glycan array binding signal (z-score),Gal(a1-3)Gal(b1-4)GlcNAc,0.037
same,glycan array binding signal (z-score),[7],0.963
same,glycan array binding signal (z-score),[8],2.7
same,glycan array binding signal (z-score),[9],1.51
same,glycan array binding signal (z-score),Gal(b1-3)Gal(b1-4)GlcNAc,-0.663
same,glycan array binding signal (z-score),[10],-0.576
same,glycan array binding signal (z-score),Gal(b1-3)GlcNAc(b1-2)Man,0.661
same,glycan array binding signal (z-score),[11],-0.248
same,glycan array binding signal (z-score),[12],-0.151
same,glycan array binding signal (z-score),[13],-0.527
same,glycan array binding signal (z-score),[14],-0.441
same,glycan array binding signal (z-score),[15],0.171
same,glycan array binding signal (z-score),[16],-0.306
same,glycan array binding signal (z-score),[17],-0.161
same,glycan array binding signal (z-score),[18],0.672
same,glycan array binding signal (z-score),[19],1.53
same,glycan array binding signal (z-score),[20],0.109
